Compound activity (PubChem BioAssay)
fixLJ activator: activators of Burkholderia fixLJ two-component system, primary screen, B. multivorans, GFP reporter; B. multivorans fixK-promoter GFP reporter, 18 h; active compounds read high; AID 1918990, 2023; z-score (concentration not given with the values); actives 0.3% (n = 29,000);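 active = replicate mean overnight rise in green fluorescent reporter signal, 3 or more SD over negative controls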
* marks the source's active call; other numbers are inactive results. This is one part of a sample in which hits are shown more often than they occur.

SMILES | fixLJ activator
Cc1ccc(S(=O)(=O)N(CCc2ccccc2)CC(=O)Nc2ccc(Br)cc2)cc1 | 3.1*
CCC(NC(=O)c1cc(OC)cc(C(=O)O)c1)c1ccnn1C (centres undefined) | -0.57
COc1cccc(NC(CNS(=O)(=O)c2ccc(Cl)cc2)c2ccccc2)c1 (centres undefined) | 4.2*
Cc1ccc(CNC(=O)c2ccc(Cn3c(=O)c4ccccc4n(CC(=O)Nc4c(C)cc(C)cc4C)c3=O)cc2)cc1 | -0.52
Cc1ccccc1NC(=O)CCS(=O)(=O)c1cc(Br)cc2c1N(C(=O)C1CC1)CC2 | 0.43
CCOc1ccc(-n2c(=O)c3c(C)c(C)sc3n(CC(=O)N(CC)Cc3ccccc3)c2=O)cc1 | -1.9
Cn1nc(C(F)(F)F)cc1C(=O)NC1COCC1Cc1ccncc1 (centres undefined) | -1.4
CC(CCc1ccccc1)NC(=O)Cn1ncc2c3ccccc3n(Cc3cccc(Cl)c3)c2c1=O (centres undefined) | 26*
Nc1c(C(=O)Nc2ccc(F)c(F)c2)sc2nc(-c3ccncc3)ccc12 | -0.61
O=C(CN(CCc1ccccc1)S(=O)(=O)c1ccc(Br)cc1)NCc1ccc(Cl)cc1 | 0.62
Cc1cccc(NC(=O)CCS(=O)(=O)c2cc(Br)cc3c2N(C(=O)C2CC2)CC3)c1C | 0.77
CN1CCCC2(CCN(c3cc(-c4ccccc4)nc4ccnn34)C2)C1=O (centres undefined) | -0.82
CN(CCn1cccn1)C(=O)C1CCCN(C2CCN(C(=O)C3CC3)CC2)C1 (centres undefined) | 0.65
O=C(C1CC1)N1CCc2cc(Br)cc(S(=O)(=O)N3CCN(c4cccc(Cl)c4)CC3)c21 | -1.1
CCC(=O)N1CCc2[nH]cnc2C12CCN(C(=O)c1cc(C)ccc1C)CC2 | 1.1
COC1CCC[C@]12CCCN(C(=O)c1ccc3nc[nH]c3c1)C2 (some centres undefined) | 0.02
Cn1ccc2cc(-c3cccc(C(=O)NCCN4CCCOC4=O)c3)ccc21 | -3.4
O=C(NCCc1nc(-c2cccnc2)n[nH]1)c1ccc2cccc(Cl)c2n1 | -0.12
O=C(CCCc1cn[nH]c1)N1CCC2(CCC(=O)N(Cc3ccccn3)C2)CC1 | -1.2
Cc1ccc(Nc2c(-c3c[nH]c4ccccc34)nc3ccccn23)cc1 | 4.6*
O=C(Cn1ncc2c3ccccc3n(Cc3ccc(F)cc3)c2c1=O)NCCC1=CCCCC1 | -0.48
CN(C(=O)c1ccc(CSc2ncn[nH]2)o1)C1CCCc2ccccc21 (centres undefined) | 1.2
CN1C(C(=O)c2ccccc2)=C(NC(=O)c2ccccc2Br)c2ccccc2S1(=O)=O | 3.6*
Cc1nc(CN(C)CCC(=O)Nc2nnc(C3CC3)s2)no1 | 0.79
COc1ccccc1NC(=O)CSc1oc(-c2ccco2)nc1S(=O)(=O)c1ccc(C)cc1 | -1.5
SMILES | fixLJ activator
O=C(O)C1CCC(C(=O)N2CCC(O)(c3ccccc3)CC2)C1 (centres undefined) | 0.89
CC(CCc1ccccc1)NC(=O)Cn1ncc2c3ccccc3n(Cc3ccccc3)c2c1=O (centres undefined) | -2.7
CN(C)c1nccnc1-c1cccc(C(=O)N(Cc2ccccn2)C2CC2)c1 | -0.12
CC1NC(=O)N(c2ccccc2NC(=O)CCc2ccc(F)cc2)C1=O (centres undefined) | 1.2
COc1cc(C)ccc1CN1CCn2nc(CNC(C)=O)cc2C1 | -0.88
CC(=O)NCCNC(=O)c1cc(COc2ccccc2)[nH]n1 | 0.42
Cc1nc(CN2CCN(C(=O)c3cc(C(C)C)n4ncnc4n3)CC2)cs1 | -1.5
COc1ccc(-c2cc(C(=O)Nc3ccc4c(c3)OCO4)no2)cc1 | -2.9
Cc1[nH]cnc1CNc1nc2c(c(=O)[nH]1)Cc1ccccc1OC2 | -1.9
COc1ccc(NC(=O)CSc2oc(-c3cccs3)nc2S(=O)(=O)c2ccccc2)c(OC)c1 | 3.7*
COCc1noc(CNC(=O)c2ccc(N(C)S(C)(=O)=O)cc2)n1 | 3*
CCOC(=O)C1CCN(C(=O)Cn2ncc3c4ccccc4n(Cc4ccccc4)c3c2=O)CC1 | -2.4
COc1ccc(CC(=O)NC2C3CCOC3C2N2CCCC2)cc1 (centres undefined) | -0.68
CN1CC(=O)N2CCN(Cc3nn(C)c4cccc(Cl)c34)CC2C1=O (centres undefined) | -0.26
CCc1ccc2occ(CC(=O)Nc3ccc(C)c(C)c3)c2c1 | 3.4*
COc1ccc(C2=NC(c3ccccc3)=Nc3ccc(C)cc3N2)cc1 | -0.44
CCc1cnc(C)nc1N1CCN(c2ccccc2C#N)CC1 | -0.04
Cc1cc(C)c(NC(=O)Cn2c(=O)n(Cc3ccc(C(=O)NCc4ccco4)cc3)c(=O)c3sccc32)c(C)c1 | 4.5*
CCCCN(CCCNC(=O)c1cc(Nc2cccc(SC)c2)nc2ccccc12)Cc1ccccc1 | 3.2*
Nc1nc(CCCNS(=O)(=O)c2ccc3c(c2)NC(=O)CCS3)cs1 | 0.17
CC(C)C(NC(=O)Cc1ccc(S(C)(=O)=O)cc1)c1nccn1C (centres undefined) | 0.29
CCOc1ccc(NC(=O)CC2C(=O)N(c3cccc(C)c3)C(=O)N2CCC2=CCCCC2)cc1 (centres undefined) | 3*
O=C1COc2cc(C(=O)N3CCC4OCc5cnnn5C4C3)ccc2N1 (centres undefined) | -2.8
CCc1nc2cc(NC(=O)NCc3csc(N(C)C)n3)ccc2n1CC | -0.33
CC(C)(C)c1ccc(C2Sc3ccccc3NC3=C2C(=O)c2ccccc23)cc1 (centres undefined) | 3.5*
SMILES | fixLJ activator
COc1ccc(S(=O)(=O)N2CCN(c3cccc(C)c3C)CC2)c2ccccc12 | -0.15
CCc1cc(C(=O)NCc2cc3n(n2)CCCN(S(C)(=O)=O)C3)ccn1 | 0.97
Cc1cc(C)c(Cn2c3ccccc3c3cnn(CC(=O)NC4CCCCCC4)c(=O)c32)c(C)c1 | 1.5
CC(C)c1ccc(C2Sc3ccccc3NC3=C2C(=O)c2ccccc23)cc1 (centres undefined) | 2.6
O=C(Cn1ncc2c3ccccc3n(Cc3ccccc3F)c2c1=O)N1CCCCC1 | -0.13
CC(C)c1nc(CN(C)S(=O)(=O)CCC2CCS(=O)(=O)C2)cs1 (centres undefined) | -0.04
Cc1cc(C)n(Cc2ccc(C(=O)N(C)Cc3ncc(C)[nH]3)cc2)n1 | 2.1
OCC(CNc1cc(-c2ccccc2)nc2ccnn12)Cc1ccsc1 (centres undefined) | -1.3
CC(C)c1nnc(C(C)NC(=O)Cc2cccc(F)c2F)o1 (centres undefined) | -1.1
COc1cc(C)c(-c2cccc(C(=O)NC3CCCNC3=O)c2)cn1 (centres undefined) | -1.1
Cc1ccc(NC(=O)c2oc3ccccc3c2NC(=O)Cc2ccccc2)cc1 | -0.81
COc1ccccc1-n1cc(CNC(=O)N2CCCC2)cn1 | -1.5
CC(=O)N1CCc2cc(Br)cc(S(=O)(=O)N3CCN(c4cccc(C(F)(F)F)c4)CC3)c21 | 3.3*
CCc1n[nH]c2c1CN(C(=O)c1nccnc1C(=O)N1CCCCC1)CC2 | -0.82
O=C(Cn1ncc2c3ccccc3n(Cc3cccc(Cl)c3)c2c1=O)N1CCCCC1 | 2
O=c1oc2ccc3ccccc3c2cc1-c1nnc(Nc2ccccc2F)s1 | 0.59
CCc1nn(C)cc1-c1cccc(C(=O)N(C)Cc2ccoc2)c1 | 0.61
Cc1nccn1CC1(CNC2CCN(C(=O)c3ccncc3)CC2)CC1 | -2.7
CN(Cc1cc(C(C)(C)C)n[nH]1)C(=O)NCc1nc(-c2cnccn2)n[nH]1 | 0.05
O=C(Cn1ncc2c3ccccc3n(Cc3ccc(F)cc3)c2c1=O)NC1CCCCCC1 | -2.4
